Screening data deposited in PubChem BioAssay by Sanford-Burnham Center for Chemical Genomics.
tim10-1 inh = growth inhibitors of tim10-1 mutant yeast, primary screen, luminescence, uHTS; S. cerevisiae tim10-1 ts strain growth, BacTiter-Glo, 24 h; inhibition, % at 20 µM; 330,000 tested, 2.2% active; AID 463190, 2010;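 active = inhibition of at least 40%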;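 also: mutant grown at 25 °C; 0% = DMSO wells with yeast and 100% = wells holding no yeast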
NALP1 yeast inh = NALP1 inflammasome inhibitors in reconstituted yeast, colorimetric, S. cerevisiae, triplicate retest; inhibition, % at 10 µM; S. cerevisiae NALP1/ASC/caspase-1 growth, X-gal OD620, 72 h; 280,000 tested, 0.61% active; in the data active = inhibition mostly above about 24%, no sharp cut-off; inactive = mostly below about 32%
NLRP3 yeast inh = NALP3 inflammasome inhibitors in reconstituted yeast, primary screen, luminescence, uHTS; Yeast reconstituted NLRP3/ASC/caspase-1, beta-gal luminescence, 24 h; inhibition, % at 10 µM; 330,000 tested, 0.39% active; AID 2825, 2010;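 active = inhibition of 50% or more; inactive = inhibition below 50%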;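 also: plate controls were induced DMSO wells for no effect and uninduced yeast grown without galactose for full effect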
tim23-1 inh = growth inhibitors of tim23-1 mutant yeast, primary screen, luminescence, uHTS. inhibition, % at 20 µM. AID 463212, 2010. S. cerevisiae tim23-1 growth, BacTiter-Glo luminescence, 24 h. 330,000 tested, 1.3% active;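 active = growth inhibition of the mutant yeast at or above 50%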;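 also: temperature-sensitive mutant grown at 25 °C; plate controls were DMSO-treated mutant yeast for no effect and medium wells lacking yeast for full effect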
TIM10 inh = growth inhibitors of isogenic TIM10 control yeast, primary screen, counter-screen for tim10-1 yeast inhibitor project, luminescence, uHTS; inhibition, % at 10 µM; S. cerevisiae TIM10 strain growth, BacTiter-Glo luminescence, 24 h; 330,000 tested, 1.4% active;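 active = inhibition of 40% or more at the single tested concentration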;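 also: wild-type TIM10 isogenic control strain grown at permissive 25 °C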
tim23-1 conf = tim23-1 mutant yeast growth inhibitors, confirmation, luminescence, single concentration; shares compounds with tim23-1 inh; S. cerevisiae tim23-1 growth, BacTiter-Glo luminescence, 24 h; inhibition, % at 20 µM; 4,400 tested, 83% active; AID 463218, 2010;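 active = inhibition above about 39% in either of two replicate wells at 20 µM, limit read from the data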;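 also: temperature-sensitive tim23-1 mutant grown at 25 °C; 0% = DMSO wells with yeast and 100% = medium wells without yeast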
Numbers without * were called inactive; . = no result given. Sampled rows, rich in hits. Any-hit rate of the full collection: about 4%.

SMILES	tim10-1 inh	NALP1 yeast inh	NLRP3 yeast inh	tim23-1 inh	TIM10 inh	tim23-1 conf
O=C(Nc1cc(-c2ccccc2)[nH]n1)c1ccccc1	-47	.	28	52*	32	56*
O=C(Nc1ccc(-c2nc3ccccc3[nH]2)cc1)C1CCCO1 (centres undefined)	22	23	9	53*	20	41*
COc1ccccc1NC(=O)C1CC(O)CN1C(=O)Oc1ccccc1 (centres undefined)	9	-1	5	13	-7	.
O=C(NC(=S)Nc1ccc(Br)cc1)C1CCC1	27	-6	34	57*	10	34
CCC1CCc2sc(C(=O)N(C)CC(=O)Nc3ccc(OC)cc3)cc2C1 (centres undefined)	33	.	38	51*	0	45*
O=C(NC1CC1)c1ccc(NS(=O)(=O)c2ccc(F)cc2)cc1	2	.	14	9	7	.
CNc1nc(Cl)nc(NC(C)(C)C)n1	-1	5	-6	-5	1	.
O=Cc1cc2cc3c(cc2nc1Cl)OCCO3	15	21	2	73*	13	52*
CC1Cc2ccccc2N1C(=S)NC(=O)C1(C)CC1(Cl)Cl (centres undefined)	30	-5	11	32	9	.
CNC(=S)N/N=C(\C)c1ccc2c(c1)OCCO2	16	34	9	10	19	.
O=C(Nc1cnccn1)Nc1ccc(Cl)cc1Cl	23	15	1	-4	15	.
O=C1CCCC(=O)N1c1ccc(Oc2ccc(Cl)cc2)cc1	8	12	16	24	5	.
Cc1cccc(C)c1N=Cc1c(C(F)(F)F)[nH][nH]c1=O	7	-7	-3	-1	6	.
Cc1ccc(-c2nn(-c3ccccc3)cc2/C=N/O)cc1	30	-24	28	59*	15	38*
C[C@@H]1CCC(=O)N(CC[C@H](Oc2ccccc2)c2ccccc2)CC1	35	19	8	38	26	.
CCOC(=O)C1CCCN(C(=O)c2cc3cc4ccc(OC)cc4nc3o2)C1 (centres undefined)	32	9	-7	35	-4	.
O=C(O)CCNc1ccc2c(c1)OCCO2	10	9	7	14	-3	.
CCCCCCCC(=O)NC1=NC(=O)C(C)(C)S1	26	-3	13	25	24	.
COc1cc(SC)ccc1C(=O)NCCNC(=O)c1nonc1N	-23	-5	20	-3	15	.
CCOC(=O)N1CCN(c2nc(-c3ccccc3)c3ccccc3n2)CC1	17	14	23	19	23	.
CC(C)(C)OC(=O)N1CCC(Cc2cc(-c3cccc(Br)c3)no2)(C(=O)O)CC1	5	10	2	23	9	.
O=C(CSc1cccc[n+]1[O-])c1cc(Cl)ccc1Cl	10	0	3	59*	7	77*
CCNC(=S)N/N=C/c1ccc(OCCOc2ccccc2C)cc1	8	21	7	-26	5	.
O=c1c2ccccc2nc2n1CCS2	-5	16	15	-1	4	.
COCCNC(=O)C(=O)NNC(=O)CCc1ccccc1	-21	14	5	-8	-10	.
SMILES	tim10-1 inh	NALP1 yeast inh	NLRP3 yeast inh	tim23-1 inh	TIM10 inh	tim23-1 conf
C/C(=N\Nc1nc2ccccc2s1)c1cccs1	32	13	0	64*	20	48*
Cn1nnnc1Sc1ncnc2scc(-c3cc4ccccc4o3)c12	26	.	33	71*	33	39*
CCN(CC)c1ccc2c(C)c(Cl)c(=O)oc2c1	9	-14	26	50*	27	53*
CC1Cc2ccccc2N1C(=O)COC(=O)c1ccc([N+](=O)[O-])o1 (centres undefined)	34	.	11	57*	34	48*
COc1ccccc1NC(=S)NCCSc1ccc(Cl)cc1	33	17	7	54*	40	50*
CCOc1ccccc1NS(=O)(=O)c1ccc(-c2cnc(C3CC3)o2)cc1	34	11	16	27	-16	.
CN(C)S(=O)(=O)c1cc(NC(=O)COC(=O)CC2CC3CCC2C3)ccc1Cl (centres undefined)	-6	.	-11	11	1	.
CSc1nnc(C)c(/C=C/NOCc2ccc(Cl)cc2)n1	34	-8	12	54*	19	72*
Cc1nn(-c2ccccc2)c2c1C(c1ccc([N+](=O)[O-])cc1)C(C#N)=C(N)O2 (centres undefined)	9	-2	1	12	-2	.
COc1ccccc1[C@@H]1C(c2ccccc2)=NN(c2ccc(Br)cc2)[C@H]1C(=O)N1CCOC1=O	21	.	.	53*	14	27
COc1cc(CCc2ccccc2)c(C(=O)O)c(O)c1C/C=C(/C)CCC=C(C)C	28	.	.	75*	15	20
Cc1ccc(S(=O)(=O)NC(CC(C)C)C(=O)N2CCC(C)CC2)cc1 (centres undefined)	27	20	-4	54*	26	39*
CN(c1ccccc1)S(=O)(=O)c1cccc(NS(=O)(=O)c2cccc(C(=O)O)c2)c1	22	.	1	11	11	.
COc1cccc2cc(C(=O)Oc3ccccc3)c(=O)oc12	5	-4	8	10	1	.
Cc1ccc(NC(=O)c2ccc3ccccc3n2)cc1S(=O)(=O)N1CCOCC1	22	39	-43	16	9	.
O=C(Nc1ccc(N2CCN(C(=O)c3cccs3)CC2)cc1)c1ccc(Br)o1	29	.	26	55*	32	54*
COc1cccc(C(=O)NC(=S)N2c3ccccc3CC2C)c1OC (centres undefined)	22	-6	23	51*	37	54*
CC(=O)c1cnc2nc(SCc3ccc(C)cc3)nn2c1C	17	3	33	18	-1	.
CC(=O)Nc1ccc(NC(=O)c2ccnn2C)cc1	5	.	6	2	17	.
O=C(CC(=O)c1ccccc1O)c1ccc(F)cc1	20	-5	19	61*	35	57*
O=C(CCl)Nc1cn(-c2ccccc2)nc1-c1ccccc1	30	16	38	60*	14	6
CCOc1ccccc1N1C(=O)c2ccc(C(=O)Nc3cccnc3)cc2C1=O	6	23	13	50*	13	21
Cc1cccc(NC(=S)NNC(=O)c2cccc([N+](=O)[O-])c2)c1	10	-33	39	10	16	.
COc1c(Cl)cccc1-c1cn2ccccc2n1	6	.	41	55*	20	34
Cc1ccc(-c2nn3c(C)nnc3c3ccccc23)cc1S(=O)(=O)NCCO	2	4	4	15	1	.
COc1ccc(N2CCN(C(=O)CN(c3cccc(OC)c3)S(=O)(=O)c3ccccc3)CC2)cc1	27	8	-4	19	23	.
